Assay results from the supplement of paper PMC6555819.

Key:
Experiment in all cases: PBM binding z-score (relative to random genomic background probes); higher = stronger binding; sequences stand for … in GC…GCGATTGACAGCGTAGAATGAAGG
[1] = test system: PPARg:RXRa DBDmut IVT, anti-RXR (DBD mutation: RXRa K156A/R161A, NR concentration 270 nM, RXRa partner concentration 90 nM)
Procedure, shortened: (§1)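 Binding buffer was PBS pH 7.4 with 2% milk, 0.02% Triton X-100, 1 mM DTT, 0.2 mg/mL BSA and 0.4 mg/ml salmon testes DNA. In it, ligand-free nuclear receptor dimers were incubated 1 h on custom Agilent 4×180K protein-binding microarrays carrying double-stranded probes. Antibodies against each partner (one per run) detected binding, and z-scores were calculated against random background probes after regression normalization of scanned fluorescence.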

[2] = test system: PPARg:RXRa IVT, anti-PPARg (NR concentration 270 nM, RXRa partner concentration 90 nM)
Procedure, shortened: as §1

[3] = test system: PPARg DBDmut:RXRa IVT, anti-PPARg (DBD mutation: PPARg1 K132A/R137A, NR concentration 270 nM, RXRa partner concentration 90 nM)
Procedure, shortened: as §1

[4] = test system: PPARg DBDmut IVT, anti-PPARg (DBD mutation: PPARg1 K132A/R137A, NR concentration 270 nM)
Procedure, shortened: as §1

[5] = test system: PPARg homodimer (NR concentration 180 nM)
Procedure, shortened: as §1

[6] = test system: PXR:RXRa (NR concentration 270 nM, RXRa partner concentration 90 nM)
Procedure, shortened: as §1

[7] = test system: PXR homodimer (NR concentration 270 nM)
Procedure, shortened: as §1

[8] = test system: RARa:RXR (NR concentration 270 nM, RXRa partner concentration 90 nM)
Procedure, shortened: as §1

[9] = test system: RARa homodimer (NR concentration 270 nM)
Procedure, shortened: as §1

[10] = test system: RARb:RXRa (NR concentration 270 nM, RXRa partner concentration 90 nM)
Procedure, shortened: as §1

Sequence | PBM binding z-score [1] | PBM binding z-score [2] | PBM binding z-score [3] | PBM binding z-score [4] | PBM binding z-score [5] | PBM binding z-score [6] | PBM binding z-score [7] | PBM binding z-score [8] | PBM binding z-score [9] | PBM binding z-score [10]
CCGACTGGGGCAAAGGTTCCCATACTCAGTACGA | 4.43 | 4.51 | -0.428 | -0.816 | -0.0222 | -0.128 | -0.291 | 0.588 | 0.117 | 0.831
GTACCAAGGTGGATAGGTCGTTGATGAGTAGGCG | -0.637 | -0.0801 | -1.52 | -1.37 | 0.672 | -0.207 | 0.137 | -0.144 | 0.114 | 0.368
CCTCGGAGGACAGAAGGTGAGAGCTGTCCGCTTT | -0.327 | 0.0317 | -1.56 | -1.59 | 0.19 | -0.301 | -0.684 | 0.317 | -0.413 | 1.09
GCGACTGGGGCATCCGCAGGTTACCATAACTTAA | 3.8 | 3.27 | -1.11 | -0.898 | -0.268 | 0.263 | -0.637 | 0.49 | -1 | 0.89
CCTATCAGGCCAATCTGGGTCACTCAAGGCTTGA | 4.25 | 5.29 | 0.637 | -0.095 | 1.45 | 1.27 | -0.29 | 2.62 | 0.00198 | 1.75
AGAACGAGGGAACGCTGAGTTGATAGCAGAGTAG | 0.157 | 0.0104 | -0.0244 | -0.171 | -0.732 | -0.323 | -0.229 | -0.613 | 0.201 | -0.517
AACGAAAGGTCGAGGTGAGTATAGAGAAAGGGAA | 0.47 | 2.34 | 0.731 | 0.177 | 1.1 | 2.6 | 0.272 | 3.51 | 0.313 | 4.23
CCTTACGGGTCAATGTTATAGCACGGGTGGTACG | 1.71 | 2.59 | 0.14 | 0.289 | 1.3 | 2.45 | -0.0609 | 3.35 | 0.558 | 3.57
CCTGCTAGGTCAATGGGCAGCTAAAGCAGCTCGC | 3.7 | 3.4 | -0.844 | -1.02 | 0.228 | 0.352 | -0.589 | 1.07 | -0.679 | 3.6
CCTACTGGGCCATTAGGTCATTGATATCAACGTT | 5.31 | 5.88 | 0.577 | 0.445 | 1.02 | 1.13 | 0.202 | 1.72 | 0.45 | 2.09
GCTAGTTGGTCAGTAAAAGGTCATACACCGGTCG | 0.651 | 2.38 | -0.0949 | -0.0441 | 3.01 | 4.5 | 1.09 | 5.05 | 1.09 | 3.94
CCTATTAGTTGGCCATAAGGGCAACCGAAGCTCG | 0.405 | 0.608 | 0.65 | -0.464 | 0.599 | 0.101 | 0.238 | 0.307 | 0.354 | 1.11
TCAGACAGGTGAAGGTAACTGAGGTACGCAGTCG | 2.45 | 1.54 | 0.121 | -0.373 | 0.384 | 0.388 | -0.0672 | 0.874 | 0.545 | 1.04
CTACCAAGGTGAACAAGGTCGTTTATTACTATTC | 2.67 | 2.5 | 0.494 | 0.322 | 1.29 | 3.07 | 2.38 | 2.12 | 0.698 | 2.26
ATCGAAAGGTCGAAGCTGAGTATACCCACCCGAA | 0.112 | 1.14 | 0.883 | -0.0386 | 1.49 | 2.27 | 0.151 | 3.14 | 0.371 | 3.63
CAAACTAGGTCTAGAGGTCAAAGTCCGCTTCCCG | 3.11 | 4.41 | 0.248 | 0.06 | 3.03 | 5.4 | 2.48 | 5.69 | 0.52 | 3.96
CCGACTGGGGCAGAAATGTTACCATACCATCCGG | 1.57 | 0.993 | -0.699 | -1.22 | -0.25 | -0.347 | -0.252 | -0.499 | -0.698 | 0.0353
TATACAGGGTCAAGGGCCAGAGTACGAATGTCGA | 2.4 | 4.69 | 2.98 | 1.83 | 3.27 | 3.99 | 0.571 | 4.97 | 1.16 | 4.61
CCGACTGGGGCAGAAGGGTTACCATACCATCCGG | 1.09 | 1.56 | -0.531 | -1.22 | 0.108 | -0.0806 | -0.804 | 0.392 | -0.582 | 0.984
CCTAGTTGGGCAAGGTCACACACGCTATAGGTAC | 0.83 | 2.2 | 0.202 | 0.558 | 2.56 | 3.9 | 1.13 | 4.04 | 1.63 | 3.91
ACTAGTTGGTCAGCTGAGGTCTCACACAATTCGG | 1.19 | 0.901 | 0.251 | 0.203 | 0.325 | 0.286 | -0.249 | 0.165 | 0.106 | 1.05
CTACCTAGGTGAACAAGGTCGTTGATTACTATTC | 4.5 | 3.81 | 0.734 | 0.335 | 1.52 | 2.25 | 1.14 | 1.95 | 0.759 | 1.5
CCTAGCAGGCTAATCTGGGTCACTCAAGGCTTGA | 4.46 | 5.23 | 0.678 | 0.0667 | 0.493 | 0.328 | -0.671 | 1.34 | -0.634 | 1.07
CCGAGTAGGTTCTGGGGCATTCAGGCAACGGTGA | 1.08 | 1.69 | -1.23 | -1.34 | 0.223 | -0.868 | -0.237 | -0.69 | -0.226 | 0.00361
